This is one part of a sample in which hits are shown more often than they occur.
Tg IFNy HTS – blocks Toxoplasma gondii growth in the presence of IFN-gamma. Toxoplasma gondii growth in IFN-gamma-treated host cells; stronger effect = lower value. activity change, negative = inhibition, % (no concentration beside the values). hit rate 3.8% among 69,000. AID 1259416; in the data active means activity change below about -70%, passing the limit was not always enough;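 further: host cells are HeLa cells infected with Toxoplasma gondii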
Each line names hits and unclear results; the compound was inactive in the other large screens; ! = repeats disagree.

COc1ccc(-c2nc3c(s2)CN(C(=O)Nc2cc(C)ccc2OC)CC3)cc1	none
COC(=O)c1c(NCCc2cccs2)c2cccc(Cl)c2[nH]c1=O	Tg IFNy HTS -86
N#Cc1ccc(CSc2ncccc2-c2nc3ccccc3[nH]2)cc1	none
O=C(c1ccc(Cl)cc1)N1CCCN(c2nccc(C(F)(F)F)n2)CC1	none
COCCN1C(=O)CCc2cc(NS(=O)(=O)c3ccc(OC)c(OC)c3)ccc21	none
CC(C)c1ccc(NC(=O)c2c(O)c3ccccc3[nH]c2=O)cc1	none
CCCCNC(=O)c1ccc(-c2nc(CN3CCc4ccccc43)c(C)o2)cc1	none
O=S(=O)(CCc1ccccc1)NCCc1csc(-c2ccc(Cl)cc2)n1	none
Cc1nc2ccccc2c(=O)n1CCC(=O)Nc1cccc(OC(C)C)c1	none
Cc1ccc(C)c(CNC(=O)c2nc(N3CCOCC3)c3ccccc3n2)c1	Tg IFNy HTS -87
O=C(CC1[C@H]2CN(Cc3ccco3)C[C@@H]12)NCc1ccco1 (some centres not stated)	none
C=CCn1c(=S)sc2c(C(C#N)C#N)ncnc21	Tg IFNy HTS -102.1
CC1CCN(S(=O)(=O)c2ccc3c(c2)CCC(=O)N3CC(=O)NCc2cccs2)CC1	none
O=C(CCCC(=O)NCc1cccs1)NCc1cccs1	none
CCc1nc2cc(NC(=O)COc3ncnc4ccccc34)ccc2n1C	none
O=S(=O)(c1ccc(Cl)cc1)N1CCN(c2nc3ccccc3s2)CC1	none
O=C(c1c(F)cccc1F)N1CCN(S(=O)(=O)c2cc3c4c(c2)CCC(=O)N4CCC3)CC1	none
OCc1cc(/C=C/c2ccccc2)ccn1	none
O=C(Cn1c(=O)ccc2cc(S(=O)(=O)N3CCCC3)ccc21)Nc1ccc2c(c1)OCCO2	none
COc1ccc(-c2nc3c(s2)CN(S(=O)(=O)c2ccc(F)cc2F)CC3)cc1	Tg IFNy HTS -95
CCOc1cccc(CNc2c(C(=O)OC)c(=O)[nH]c3c(Cl)cccc23)c1	Tg IFNy HTS -82
CCS(=O)(=O)N1CCC2OCCCC2(COCc2ccncc2)C1 (configuration not stated)	none
COc1ccc(S(=O)(=O)N(C)C[C@H]2OCCCC[C@H](C)Oc3ccc(NC(=O)Cc4ccccc4)cc3C(=O)N([C@@H](C)CO)C[C@@H]2C)cc1	Tg IFNy HTS -107.9
CCc1cnc(N2[C@H](C#N)[C@@H](c3ccc(C#Cc4ccccc4F)cc3)[C@H]2CO)s1	Tg IFNy HTS -74.6
CCCCC(=O)Nc1ccc(-c2nc(-c3ccccc3)co2)cc1	none
CN1C2(CCN(S(=O)(=O)c3ccccc3)C2)c2ccccc2S1(=O)=O (configuration not stated)	none
Cc1cc2n(n1)CCCN(C(=O)C1CC3(CCNCC3)CN1)C2 (configuration not stated)	none
COc1ccc(-c2nc3c(s2)CN(S(=O)(=O)c2cc(OC)ccc2OC)CC3)cc1	Tg IFNy HTS -120
Cc1nnnn1CCCN1CCCC1c1ccccn1 (configuration not stated)	none
O=C(c1cccs1)N1CCC(c2[nH]nc3nccnc23)CC1	none
Cc1cc2c(cc1C(=O)N1CCC3(CN(C)C(=O)O3)C1)OCCO2 (configuration not stated)	none
CC(C)OC(=O)CSc1nnc(-c2ccc(O)cc2)o1	none
C[C@@H]1CN([C@@H](C)CO)C(=O)Cc2cc(NC(=O)CCN3CCOCC3)ccc2O[C@H]1CN(C)Cc1ccc(C(=O)O)cc1	none
CN1C(=O)CC2C1CCN2C(=O)c1csnn1 (configuration not stated)	none
Cc1[nH]cnc1-c1c(-c2ccccc2)ncn1Cc1cnn(-c2ccccc2)c1	none
COc1ccc(-c2nc(C)c(CCNC(=O)C(=O)Nc3c(C)cccc3C)s2)cc1OC	none
COc1ccc(NC(=O)c2nnn(Cc3nc(-c4ccc(Cl)cc4)oc3C)c2C)cc1OC	none
CSc1nsc(NC(=O)OCc2ccc(Cl)cc2)n1	none
CO[C@H]1/C=C\C=C(/C)C(=O)NC2=CC(=O)C(NCCN(C)C)=C(C[C@@H](C)C[C@H](OC)[C@H](O)[C@@H](C)/C=C(\C)[C@@H]1OC(N)=O)C2=O	Tg IFNy HTS -82!
COc1cccc(-c2cnc(N(C)C)nc2C2CCCN(C(=O)Cc3c(C)noc3C)C2)c1 (configuration not stated)	none
Clc1ccc(SCc2ccsc2-c2ncns2)cc1	Tg IFNy HTS -77
CNC(=O)c1cnc2n1CCN(Cc1nccn1C)C2	none
Cc1ccc(C(=O)CSc2ncnc3c(-c4ccc(Cl)cc4)nsc23)cc1	Tg IFNy HTS -85
Cc1nc(-c2ccc(Cl)cc2)sc1CCNC(=O)c1ccccc1	none
Cc1cc2c(c(Sc3ccc(Cl)cc3)n1)C(=O)NC2=O	none
C[C@H](CO)N1C[C@H](C)[C@@H](CN(C)C(=O)Nc2cccc(Cl)c2Cl)OCc2ccccc2-c2ccccc2C1=O	none
Cc1noc(C)c1C(=O)Oc1ccccc1	none
Cc1cnc(C)c(-c2cccc(OC(C)C)c2)n1	none
c1coc(-c2nnc3n2C2(CCCC2)Cc2ccccc2-3)c1	none
CCc1noc(CN(CC)C(=O)c2ccnc(NC)c2)n1	none
O=C(NC(N1CCCC1=O)(C(F)(F)F)C(F)(F)F)c1cccnc1	none
O=C(NCC1CC1)[C@H]1C[C@@H]2CN(C(=O)Nc3ccccc3Cl)C[C@H]1O2	none
Cc1ccc(-c2nc3ccccc3[nH]2)cc1	none
O=C(OCc1cc(F)cc(F)c1)c1c(F)cccc1F	none
O=C(c1ccn[nH]1)N1CCCC2(CC(Oc3cccnc3)CO2)C1 (configuration not stated)	Tg IFNy HTS -95
O=S(=O)(Cc1nc(-c2ccsc2)no1)c1ccc(Cl)cc1	none
O=C(COc1ccc(Cl)cc1)Nc1ccc(Cl)cn1	none
O=c1oc2c3c4c(cc2cc1-c1nnc(Nc2ccccc2)s1)CCCN4CCC3	none
CCCCNc1nc(C(=O)OCC)nc2ccccc12	none
COC(=O)c1c(NCc2ccc(F)cc2F)c2cc(F)ccc2[nH]c1=O	none
CN(C)Cc1cc(=O)n2c(n1)CN(C(=O)c1cnccn1)CCC2	none
COc1ccc(NC(=O)c2nnn(Cc3nc(-c4ccc(Cl)cc4)oc3C)c2C)cc1	none
COc1cc(Br)c(-c2cc3ccccc3oc2=O)cc1OC	Tg IFNy HTS -86
Cn1cnc2cc(C(=O)Nc3ccc4c(c3)nc(C(F)(F)F)n4C)ccc21	none
C=CCN1C[C@H]2CN(Cc3ccccn3)CCC[C@@]2(C(=O)OCC)C1	none
CS(=O)(=O)c1cnn2cc(CN3CCCC3c3ccc(F)cc3)cnc12 (configuration not stated)	none
O=S(=O)(c1ccccc1F)N1CCC(c2nc(-c3ccncc3)n[nH]2)CC1	none
CCN1C(=O)CCc2cc(NS(=O)(=O)c3ccc(C)c(F)c3)ccc21	Tg IFNy HTS -72.1
O=C(NCCN1CCc2ccccc2C1)c1cn2c(n1)CSCC2	none
CC1(C)Cc2c(sc3ncnc(N)c23)CO1	none
Cc1nn(CC(=O)N2CCN(c3ccccn3)CC2)c(=O)c2nc(-c3ccccc3)sc12	none
Cc1cc(CN2CC3C[C@@H](O)CN3C[C@@H]2C)c(C)n1-c1ccc2c(c1)OCO2 (some centres not stated)	none
Cc1ccc2c(c1)c1c3n2CCN(CCCCN2C(=O)CC4(CCCC4)CC2=O)C3CCC1 (configuration not stated)	none
CCN1Cc2c(C(=O)Nc3ccc(C)cc3)ncn2-c2ccccc2S1(=O)=O	none
CC1CCN(S(=O)(=O)c2ccc3c(ccc(=O)n3CC(=O)NC(C)C)c2)CC1	none
